Experimental data: PubChem BioAssay (NCI)
The panel holds about 83,000 compounds, 20% with a hit somewhere; the sample as a whole holds those more often.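 The test compound was applied at a single concentration to cells in 96-well plates for 48 hours, and percent growth was recorded.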 The source made the active and inactive calls. How the source made its calls: active means growth percent below 10; inactive means the rest.

Experiments:
Test in all cases: NCI-60 one-dose screen, 48 h (100 = growth as untreated, 0 = no growth, -100 = all killed)
HCT-15 colon = details: 10 µM unless noted
HT29 colon = details: 10 µM unless noted
SNB-75 CNS = details: 10 µM unless noted
SNB-19 CNS = details: 10 µM unless noted
U251 CNS = details: 10 µM unless noted
PC-3 prostate = details: 10 µM unless noted
SK-MEL-5 melanoma = details: 10 µM unless noted
UACC-62 melanoma = details: 10 µM unless noted
LOX IMVI melanoma = details: 10 µM unless noted
SK-MEL-28 melanoma = details: 10 µM unless noted
SK-MEL-2 melanoma = details: 10 µM unless noted
EKVX NSCLC = details: 10 µM unless noted
SN12C renal = details: 10 µM unless noted
UO-31 renal = details: 10 µM unless noted
TK-10 renal = details: 10 µM unless noted
ACHN renal = details: 10 µM unless noted
CCRF-CEM leukemia = details: 10 µM unless noted
A498 renal = details: 10 µM
HL-60(TB) leukemia = details: 10 µM unless noted
CAKI-1 renal = details: 10 µM unless noted

Measured: growth

O=NN1CCCc2cccc(O)c21
inactive: HCT-15 colon 27.2% | HT29 colon 94.6% | SNB-75 CNS 21.8% | SNB-19 CNS 31% | U251 CNS 21.9% | PC-3 prostate 51.8% | SK-MEL-5 melanoma 19.9% | UACC-62 melanoma 26.7% | LOX IMVI melanoma 23.9% | SK-MEL-28 melanoma 67.2% | SK-MEL-2 melanoma 56.1% | EKVX NSCLC 69.4% | SN12C renal 21.7% | UO-31 renal 20.9% | TK-10 renal 95.9% | ACHN renal 17.2% | CCRF-CEM leukemia 30.2%

O=P(N1CC1)(N1CC1)N1CCc2ccccc21
inactive: HCT-15 colon 115% | HT29 colon 104% | SNB-75 CNS 91.1% | SNB-19 CNS 102% | U251 CNS 95.5% | PC-3 prostate 88.6% | SK-MEL-5 melanoma 109% | UACC-62 melanoma 92.8% | LOX IMVI melanoma 93.3% | SK-MEL-28 melanoma 115% | SK-MEL-2 melanoma 121% | EKVX NSCLC 119% | SN12C renal 92.4% | UO-31 renal 92.2% | TK-10 renal 110% | ACHN renal 108% | A498 renal 106% | CCRF-CEM leukemia 104%

COC(=O)[C@@H](C)C[C@H](Cc1ccc(F)cc1)NC(=O)c1csc([C@@H](C[C@H](C(C)C)N(C)C(=O)[C@@H](NC(=O)[C@H]2CCCCN2C)C(C)C)OC(C)=O)n1
active: HT29 colon 3.51% | U251 CNS 6.95% | SK-MEL-5 melanoma -32.8% | HL-60(TB) leukemia -37.5%
inactive: HCT-15 colon 15.6% | SNB-75 CNS 63.8% | SNB-19 CNS 36.6% | PC-3 prostate 28.4% | UACC-62 melanoma 42.2% | LOX IMVI melanoma 23.1% | SK-MEL-28 melanoma 58.9% | SK-MEL-2 melanoma 37.7% | EKVX NSCLC 48.7% | SN12C renal 26.6% | UO-31 renal 47% | TK-10 renal 50.2% | ACHN renal 22.1% | CCRF-CEM leukemia 12.3%

COC(=O)[C@@H](C)C[C@H](Cc1ccccc1)NC(=O)c1cccc([C@@H](C[C@H](C(C)C)N(C)C(=O)[C@@H](NC(=O)[C@H]2CCCCN2C)C(C)C)OC(C)=O)n1
inactive: HCT-15 colon 10.6% | SNB-75 CNS 26.5% | SNB-19 CNS 18.5% | U251 CNS 14.6% | PC-3 prostate 28.7% | UACC-62 melanoma 29.1% | LOX IMVI melanoma 13.6% | SK-MEL-28 melanoma 67.2% | SK-MEL-2 melanoma 26.4% | EKVX NSCLC 34.3% | SN12C renal 17.1% | UO-31 renal 41.8% | TK-10 renal 58.7%
active: HT29 colon 6.05% | SK-MEL-5 melanoma -50.6% | A498 renal -0.869% | HL-60(TB) leukemia -28.6% | CCRF-CEM leukemia 7.41%

COC(=O)[C@@H](C)C[C@H](Cc1ccccc1)NC(=O)c1csc([C@@H](C[C@H](C(C)C)N(C)C(=O)[C@@H](NC(=O)[C@H]2CCCN2C)C2CC2)OC(C)=O)n1
inactive: HCT-15 colon 18.3% | SNB-75 CNS 28.9% | SNB-19 CNS 75.6% | UACC-62 melanoma 41.2% | LOX IMVI melanoma 15% | SK-MEL-28 melanoma 56.4% | SK-MEL-2 melanoma 35.8% | EKVX NSCLC 31.1% | SN12C renal 25.2% | UO-31 renal 48.2% | ACHN renal 20.8% | CAKI-1 renal 12.7%
active: HT29 colon 6.25% | U251 CNS 8.67% | PC-3 prostate 8.37% | SK-MEL-5 melanoma -52.1% | A498 renal -0.976% | HL-60(TB) leukemia -36.8% | CCRF-CEM leukemia 6.07%

CC[CH2][Sn]([Cl])([Cl])[CH2]CC
inactive: HCT-15 colon 83.1% | HT29 colon 103% | SNB-75 CNS 55.9% | SNB-19 CNS 88.9% | U251 CNS 39.2% | PC-3 prostate 103% | SK-MEL-5 melanoma 86.4% | UACC-62 melanoma 60% | LOX IMVI melanoma 27.6% | SK-MEL-28 melanoma 69.2% | SK-MEL-2 melanoma 52.4% | EKVX NSCLC 104% | UO-31 renal 76.6% | TK-10 renal 56.8% | ACHN renal 76.3% | CAKI-1 renal 64.1% | A498 renal 47.4% | HL-60(TB) leukemia 54.9% | CCRF-CEM leukemia 10%

COC(=O)[C@@H](C)C[C@H](Cc1ccccc1)NC(=O)c1csc([C@@H](C[C@H](C(C)C)N(C)C(=O)[C@@H](NC(=O)[C@H]2CCCCN2C)C(C)C)OC(C)=O)n1
inactive: HCT-15 colon 15% | SNB-19 CNS 65.6% | UACC-62 melanoma 41.7% | LOX IMVI melanoma 14.2% | SK-MEL-28 melanoma 39.2% | SK-MEL-2 melanoma 16.3% | EKVX NSCLC 29.6% | SN12C renal 23.3% | UO-31 renal 42% | ACHN renal 12.6% | CAKI-1 renal 12.8%
active: HT29 colon 5.25% | SNB-75 CNS 5.98% | U251 CNS -1.97% | PC-3 prostate 7.77% | SK-MEL-5 melanoma -50.2% | A498 renal -7.32% | HL-60(TB) leukemia -47.8% | CCRF-CEM leukemia 0.404%

CCCCNC(c1ccc(Cl)cc1)C(O)c1ccc(Cl)cc1 (stereo unspecified)
active: HT29 colon 4.8% | U251 CNS 6.63% | LOX IMVI melanoma -75.6%
inactive: HCT-15 colon 32.7% | SNB-75 CNS 61.9% | SNB-19 CNS 54.6% | PC-3 prostate 42.2% | SK-MEL-5 melanoma 32.7% | UACC-62 melanoma 19.2% | SK-MEL-28 melanoma 45.6% | SK-MEL-2 melanoma 62.5% | EKVX NSCLC 53.9% | UO-31 renal 36.9% | TK-10 renal 56.8% | ACHN renal 35.2% | CAKI-1 renal 30.3% | A498 renal 57.8% | HL-60(TB) leukemia 19.6% | CCRF-CEM leukemia 29.7%

CCOP1(=O)CC(C)=C(Cl)C(P(=O)(OCC)OCC)C1 (stereo unspecified)
inactive: HCT-15 colon 101% | HT29 colon 96.2% | SNB-75 CNS 78.7% | SNB-19 CNS 89.9% | U251 CNS 101% | PC-3 prostate 92.6% | SK-MEL-5 melanoma 101% | UACC-62 melanoma 92.3% | LOX IMVI melanoma 92.6% | SK-MEL-28 melanoma 87.3% | SK-MEL-2 melanoma 104% | EKVX NSCLC 109% | SN12C renal 101% | TK-10 renal 135% | CAKI-1 renal 110% | A498 renal 103% | HL-60(TB) leukemia 107%
active: CCRF-CEM leukemia -27.5%

CC[C@H](C)[C@H](NC(=O)N[C@@H](C)c1ccccc1)C(=O)N(C)[C@H](C[C@@H](OC(C)=O)c1nc(C(=O)N[C@@H](Cc2ccccc2)C[C@H](C)C(=O)OC)cs1)C(C)C
inactive: HCT-15 colon 12.3% | SNB-19 CNS 56.7% | U251 CNS 13.1% | PC-3 prostate 22.6% | UACC-62 melanoma 11.4% | LOX IMVI melanoma 18% | SK-MEL-28 melanoma 44.6% | EKVX NSCLC 36.7% | SN12C renal 39.9% | UO-31 renal 28.5% | ACHN renal 21.5% | CCRF-CEM leukemia 10.7%
active: HT29 colon -24.4% | SNB-75 CNS -0.0971% | SK-MEL-5 melanoma -33.7% | SK-MEL-2 melanoma -14.9% | A498 renal -4.53% | HL-60(TB) leukemia -16.9%

CO[C@H]1CC[C@@]2(C)C(=CC[C@@H]3[C@@H]2CC[C@]2(C)C(=O)C(=O)C[C@@H]32)C1
inactive: HCT-15 colon 103% | HT29 colon 106% | SNB-75 CNS 103% | SNB-19 CNS 94.8% | U251 CNS 104% | PC-3 prostate 84.2% | SK-MEL-5 melanoma 99% | UACC-62 melanoma 92.5% | LOX IMVI melanoma 92.5% | SK-MEL-28 melanoma 117% | SK-MEL-2 melanoma 128% | EKVX NSCLC 108% | UO-31 renal 86.9% | TK-10 renal 117% | ACHN renal 102% | CAKI-1 renal 93% | A498 renal 82.1% | HL-60(TB) leukemia 141% | CCRF-CEM leukemia 95.3%

N#CCCNc1ccccc1
active: HL-60(TB) leukemia -10.8%
inactive: HCT-15 colon 111% | HT29 colon 108% | SNB-75 CNS 88.6% | SNB-19 CNS 116% | U251 CNS 103% | PC-3 prostate 96.9% | SK-MEL-5 melanoma 107% | UACC-62 melanoma 117% | LOX IMVI melanoma 106% | SK-MEL-28 melanoma 99.8% | SK-MEL-2 melanoma 112% | EKVX NSCLC 98% | SN12C renal 111% | UO-31 renal 93.6% | TK-10 renal 115% | CCRF-CEM leukemia 80.6%

CCOc1ccc(/C=C/[N+](=O)[O-])cc1
active: HT29 colon 9.84%
inactive: HCT-15 colon 51.1% | SNB-75 CNS 90.6% | SNB-19 CNS 91.2% | U251 CNS 60.1% | PC-3 prostate 77.4% | SK-MEL-5 melanoma 74.4% | UACC-62 melanoma 92.8% | LOX IMVI melanoma 62.9% | SK-MEL-28 melanoma 110% | SK-MEL-2 melanoma 101% | EKVX NSCLC 93.7% | SN12C renal 94.5% | UO-31 renal 71.1% | ACHN renal 96.3% | CAKI-1 renal 101% | A498 renal 78.1% | HL-60(TB) leukemia 105% | CCRF-CEM leukemia 90.6%

Nc1ncnc2n[nH]nc12
inactive: HCT-15 colon 63.4% | HT29 colon 79.7% | SNB-75 CNS 90.6% | SNB-19 CNS 93.5% | U251 CNS 70.1% | PC-3 prostate 64.5% | SK-MEL-5 melanoma 72.5% | UACC-62 melanoma 46.7% | LOX IMVI melanoma 43.9% | SK-MEL-28 melanoma 87.6% | SK-MEL-2 melanoma 12.5% | EKVX NSCLC 66.7% | UO-31 renal 35.9% | TK-10 renal 61% | ACHN renal 46.5% | CAKI-1 renal 40.1% | A498 renal 51.4% | HL-60(TB) leukemia 83.5% | CCRF-CEM leukemia 80.7%

COC(=O)[C@@H](C)C[C@H](Cc1ccccc1)NC(=O)c1csc([C@@H](C[C@H](C(C)C)N(C)C(=O)C2(NC(=O)[C@H]3CCCCN3C)CC2)OC(C)=O)n1
inactive: HCT-15 colon 20.5% | SNB-75 CNS 26.5% | SNB-19 CNS 68.2% | PC-3 prostate 12.3% | UACC-62 melanoma 41.1% | SK-MEL-28 melanoma 58.7% | SK-MEL-2 melanoma 34.1% | EKVX NSCLC 29.1% | SN12C renal 31.3% | UO-31 renal 48% | ACHN renal 32.4% | CAKI-1 renal 59.8%
active: HT29 colon 9.71% | U251 CNS 4.91% | SK-MEL-5 melanoma -40.2% | LOX IMVI melanoma 3.04% | A498 renal -5.45% | HL-60(TB) leukemia -46.1% | CCRF-CEM leukemia 3.37%
